Measurements from PubChem BioAssay AID697 (Columbia University Molecular Screening Center, 2007).
About 100 (0.1%) of roughly 96,000 compounds were called active. The list comes from a sample in which actives are over-represented; it also holds similar structures and randomly drawn compounds. Values without a mark were called inactive.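 Rule for the calls: active = activation at 2 µM above a set limit, the mean plus 5 SD (cut at about 37% in these data); inactive = the rest.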

molecular target: Tyrosine-protein phosphatase non-receptor type 22 (Homo sapiens) (UniProt Q9Y2R2); assay: enhancers of human PTPN22 catalytic activity – biochemical, DiFMUP fluorescence, 2 µM, primary screen (AID 697); settings: recombinant LYP, at 2 µM, hits give high values, 0 = plate median, 100 = signal doubled
Sequence (Q9Y2R2 whole entry, looked up): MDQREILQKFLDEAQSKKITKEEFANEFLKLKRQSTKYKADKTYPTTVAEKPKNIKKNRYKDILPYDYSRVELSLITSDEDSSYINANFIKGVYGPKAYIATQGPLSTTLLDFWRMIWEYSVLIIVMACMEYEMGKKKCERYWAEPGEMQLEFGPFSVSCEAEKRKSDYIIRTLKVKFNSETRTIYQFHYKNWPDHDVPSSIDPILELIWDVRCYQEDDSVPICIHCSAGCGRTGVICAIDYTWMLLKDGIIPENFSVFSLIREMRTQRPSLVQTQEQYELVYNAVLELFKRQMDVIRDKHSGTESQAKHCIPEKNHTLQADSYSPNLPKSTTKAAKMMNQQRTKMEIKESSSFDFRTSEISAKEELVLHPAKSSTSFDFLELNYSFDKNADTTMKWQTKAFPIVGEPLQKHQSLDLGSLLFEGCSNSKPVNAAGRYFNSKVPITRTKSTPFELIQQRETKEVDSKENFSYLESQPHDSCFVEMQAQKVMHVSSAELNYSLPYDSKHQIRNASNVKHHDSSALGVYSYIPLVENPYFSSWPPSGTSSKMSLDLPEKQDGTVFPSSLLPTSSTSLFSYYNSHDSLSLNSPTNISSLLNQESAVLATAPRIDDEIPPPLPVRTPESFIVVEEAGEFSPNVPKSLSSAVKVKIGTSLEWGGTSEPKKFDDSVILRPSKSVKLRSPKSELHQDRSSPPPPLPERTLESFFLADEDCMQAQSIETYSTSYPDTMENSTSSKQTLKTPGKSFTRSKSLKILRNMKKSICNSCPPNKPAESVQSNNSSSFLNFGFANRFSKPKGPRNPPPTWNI

| SMILES | activation |
| --- | --- |
| O=C(Nc1ccccc1F)c1cc(S(=O)(=O)N2CCCCC2)cs1 | -4.2% |
| CCOC(=O)Cn1c(-c2cccnc2Cl)nc2ccccc21 | 15.2% |
| O=C(Cn1c(-c2cscn2)nc2ccccc21)Nc1ccc(Cl)cc1 | 3% |
| N#CCCn1ncc2ccccc21 | 44.2% (active) |
| Cc1ccc2[nH]c3c(=O)n(Cc4ccccn4)cnc3c2c1 | -0.9% |
| CC1(C)CC(=O)C=C(N2CCCC2)C1 | -1.1% |
| O=C(NC1CCC(O)CC1)c1ccc(S(=O)(=O)NCc2ccco2)cc1 (stereo unspecified) | 8.1% |
| O=C1OC(c2ccc(Cl)cc2)=N/C1=C\c1cccnc1 | 7.7% |
| N#CCCn1cnc2ccccc21 | 2% |
| N#Cc1ccccc1CN1C(=O)S/C(=C/c2cccn2-c2cccc(C(=O)O)c2)C1=O | -30.2% |
| CCN(CC)CCNC(=O)CCCCCn1c(=O)[nH]c2cc(C(=O)OC)ccc2c1=O | 6.8% |
| CCCc1nc2oc3c(OCC)ncnc3c2c2c1COC(C)(C)C2 | -1.3% |
| CCN(CC)CCn1c2ccc(Cl)cc2c2nc(C)sc21 | -0.1% |
| Cc1ccc(S(=O)(=O)NC(=O)COc2ccccc2C)cc1 | -2.9% |
| CC(=O)N/C(=C/c1ccc(Cl)cc1)C(=O)NCCc1c[nH]c2ccccc12 | -3% |
| CC(=O)C1=C(C)NC(C)=C(C(C)=O)C1c1cn(-c2ccccc2)nc1-c1cccs1 | -3.9% |
| O=C(Cc1ccc2c(c1)CCCC2)Nc1ccccc1Cl | 5.5% |
| Cc1noc(C)c1C(=O)N1CCOCC1 | 33% |
| Cc1cc(-c2cccs2)nc(-n2cccc2)n1 | 3.4% |
| CCOC(=O)C(=CNc1cccc(C)n1)C(=O)OCC | 6.8% |
| O=C(/C=C/c1ccc(Cl)cc1Cl)c1cccnc1 | 2.2% |
| Cc1ccc(-c2nn(-c3ccccc3)cc2/C=N/NC(=O)c2ccc3c(c2)OCO3)cc1 | -4.4% |

| SMILES | activation |
| --- | --- |
| O=S(=O)(c1cccc2nonc12)N1CCN(c2cccc(Cl)c2)CC1 | 8.3% |
| COc1cccc(CNCCc2c[nH]c3ccccc23)c1OCc1ccccc1F | 10.4% |
| N#C/C(=C/c1ccc(Cl)cc1)NC(=O)c1ccccc1 | -6.7% |
| CN(C)C(CNC(=O)CCCOc1ccccc1)c1ccco1 (stereo unspecified) | -1% |
| CC(C)C(=O)Nc1ccc2c(c1)oc1ccccc12 | -1.6% |
| Cc1sc(NC(=O)C2C3CCC(O3)C2C(=O)O)c(C(=O)OC(C)C)c1-c1ccc(Cl)cc1 (stereo unspecified) | -4.2% |
| CC(C)NC(=O)c1ccccc1S(=O)c1ccccc1C#N (stereo unspecified) | 4% |
| O=C(c1ccccc1)c1cc(-c2ccccn2)c(N2CCOCC2)s1 | 6.1% |
| O=C(Cc1c(O)c2ccccc2[nH]c1=O)NCc1ccccc1 | 3.6% |
| Cc1cc(C)c(S(=O)(=O)N2C=CC(C(F)(F)F)=NCC2)c(C)c1 | 16.2% |
| CCCCCCc1cc2cc(-c3nnc(-c4cccc(OC)c4)o3)c(=O)oc2cc1O | -30.3% |
| O=C(Nc1ccccc1)OCc1cn(-c2ccc(Cl)cc2)nn1 | -1.5% |
| Cc1ccc(N2C(=O)CC(Sc3ncn[nH]3)C2=O)cc1 (stereo unspecified) | -8.7% |
| NC(=O)C1(N2CCCCC2)CCN(C2CC(=O)N(Cc3ccc(N4CCCC4=O)cc3)C2=O)CC1 (stereo unspecified) | -5.5% |
| Cc1ccc(C(=O)N/C(=C/C=C/c2ccccc2)C(=O)NCc2ccco2)cc1 | -2.3% |
| C=CCN(C(=O)Nc1ccc2oc(C)nc2c1)c1ccccc1 | -7.1% |
| O=C(COc1ccc(S(=O)(=O)NCc2ccccc2)cc1)N1CCOCC1 | 2.4% |
| CCN(CC)C(=O)CC1(c2ccccc2OC)CCOC(C(C)C)C1 (stereo unspecified) | 4.3% |
| CCOc1ccccc1C(=O)NC1CC2CCCC(C1)N2Cc1ccccc1 (stereo unspecified) | -12.3% |
| CC(C)C(=O)Nc1cccc(NC(=S)NC(=O)C(c2ccccc2)c2ccccc2)c1 | -14% |
| FC(F)(F)c1nc2ccccc2nc1N/N=C/c1ccc(Cl)cc1 | 5.5% |
| O=C(O)C1CC=CCC1C(=O)Nc1ccccc1C(=O)N1CCN(c2ccccc2)CC1 (stereo unspecified) | -3.2% |

| SMILES | activation |
| --- | --- |
| CCn1c(O)c2ccc(C(=O)N=NC(=O)c3cccnc3)cc2c1O | 0.7% |
| CC(=O)c1cc2c(cc1NC(=O)CN1CCCCCC1)OCO2 | -5.9% |
| CC1=CC(=O)C=CC1(C)C(Cl)(Cl)Cl (stereo unspecified) | 3.7% |
| FC(F)(F)c1cnc(Oc2ccccc2-c2nnc(-c3ccc(Cl)cc3)o2)c(Cl)c1 | 4.7% |
| COc1cc(C(=S)N2CCOCC2)cc(OC)c1OC(=O)c1cc([N+](=O)[O-])c(C)c([N+](=O)[O-])c1 | 7% |
| CN(C)C(=O)c1cc(Br)ccc1Cl | -3.6% |
| FC(F)(F)c1cc(C(F)(F)F)c2ccc(N3CCN(c4ccccc4)CC3)nc2n1 | 2.8% |
| Cc1ccc(S(=O)(=O)N2CCC(C(=O)NCC3CCCO3)CC2)cc1 (stereo unspecified) | 0.4% |
| C=CCNC(=O)c1cc2nc(C3CC3)cc(C(F)F)n2n1 | -5.5% |
| Cc1cc(C)c2c(-n3cccc3)c(C(=O)NNS(=O)(=O)c3ccc(F)cc3)sc2n1 | -0.7% |
| CC1=CC(C)(C)NC(=S)N1c1ccccc1 | -7.5% |
| C=CCn1c(Oc2ccc(C(=O)OC)cc2)nc2c1c(=O)n(C)c(=O)n2C | -3.9% |
| COC(=O)C(C)Oc1ccc2c(-c3cccc([N+](=O)[O-])c3)cc(=O)oc2c1 (stereo unspecified) | 0.1% |
| CCOC(=O)C1CSC(CC(=O)Nc2ccc(OCC)cc2)C(=O)N1 (stereo unspecified) | 4.7% |
| COc1ccc(OC(C)C(=O)Nc2cccnc2)cc1 (stereo unspecified) | 6.9% |
| CC(C)C(=O)Nc1nnc(Sc2ccc(N(C)C)cc2)s1 | -2.7% |
| CCCCN(CC)CCNC(=O)c1[nH]c(C)c(C(C)=O)c1C | 1.3% |
| COc1cc(N2CCCC2)c(OC)cc1/C=C(/C#N)c1cccc(Br)c1 | -2.3% |
| Cn1ncc2c(Nc3cccc4ccccc34)ncnc21 | -5% |
| Cc1ccc(S(=O)(=O)/N=C(\CN2CCOCC2)N2CCOCC2)cc1 | -1.4% |
| N#Cc1ccc(Oc2cc(C(F)(F)F)nc(-c3ccccn3)n2)cc1 | -2.8% |
| O=C(/C=C/c1cccs1)c1cc(Cl)ccc1OC(=O)N1CCOCC1 | 2.4% |

| SMILES | activation |
| --- | --- |
| CC(C)(C)NC(=O)Cn1c(SCC(=O)Nc2nccs2)nc2ccccc21 | 8% |
| CCC(C)NC(=O)c1cc(Cl)ccc1OC (stereo unspecified) | 7% |
| COc1ccc(CNc2ccc3c(c2)CCC3)cc1OC | -10.3% |
| O=C(Oc1ccccc1C(=S)N1CCCCC1)c1cc([N+](=O)[O-])cc([N+](=O)[O-])c1 | -4.4% |
| CCOC(=O)c1cnc(SCc2nc(N)nc(Nc3ccc(OC)cc3)n2)nc1N | 0.5% |
| CCC(C)NC(=O)c1ccccc1NC(=O)c1ccccc1N(C)S(C)(=O)=O (stereo unspecified) | 0.7% |
| CCOC(=O)C1=C(c2ccccc2)N=C2SCC(=O)N2C1c1ccc(O)c(OC)c1 (stereo unspecified) | 6.1% |
| Cc1ccc(NS(=O)(=O)c2c(C)[nH]c(=O)[nH]c2=O)cc1C | 0.8% |
| Cc1cc(C)cc(N(CC(=O)N2CC=C(c3ccccc3)CC2)S(=O)(=O)c2c(C)noc2C)c1 | -2.1% |
| CN(C(=O)CC(NC(=O)c1ccccc1)(c1ccccc1)c1ccccc1)c1ccccc1 | -4.3% |
| CC(C)C(=O)NC(NC(=S)NC1CCS(=O)(=O)C1)C(Cl)(Cl)Cl (stereo unspecified) | -11.6% |
| CC1(C)OC(=O)N2CCc3ccccc3C21C (stereo unspecified) | -7.1% |
| c1ccc(-c2nccc(-c3ccc(-n4cnc5ccccc54)cc3)n2)nc1 | -36.4% |
| CC(C)(CCl)C(=O)Nc1ccc(Sc2ccc(F)cc2)cc1 | 1.3% |
| COc1ccccc1CNS(=O)(=O)c1ccc(C)cc1 | -13.5% |
| O=C(CCN1CCc2ccccc2C(O)(c2ccccc2)C1)c1ccc2c(c1)OCCO2 (stereo unspecified) | -5.7% |
| C=CCn1c(SCCOc2ccc(OC)cc2)nnc1C(NC(=O)c1ccc(OC)cc1)C(C)C (stereo unspecified) | -4.5% |
| O=C(COc1ccc2c(C(F)(F)F)cc(=O)oc2c1)Nc1ccc2c(c1)OCCO2 | -12.8% |
| C/C(=N/NC(=O)c1ccc(NC(=O)c2ccc(F)cc2)cc1)c1ccccc1 | -1.9% |
| O=C(NC1CC1)c1ccc2c(c1)NC(=O)c1ccccc1S2 | 3.4% |
| COCCCNC(=O)C1CC(=O)N(CCc2ccccc2)C1 (stereo unspecified) | 3.1% |
| CC(C)C(=O)NC(=S)Nc1ccccc1F | -2.4% |

| SMILES | activation |
| --- | --- |
| COc1cc(/C=C(\C#N)c2nc3c(s2)CC(C)CC3)ccc1O (stereo unspecified) | -3.9% |
| O=C(O)CSCc1ccc(C(=O)O)o1 | -1.8% |
| O=C(NC1CCCC1)C(c1ccccn1)N(C(=O)c1csnn1)C1CCCC1 (stereo unspecified) | -2.6% |
| CCCCNS(=O)(=O)c1ccc(S(=O)(=O)n2cnc3ccccc32)cc1 | -10.5% |
| CC1(C)Cc2cccc(OCC(N)=O)c2O1 | -3.7% |
| CC(Oc1ccc(-c2ccccc2)c(F)c1)c1ccn(S(=O)(=O)c2cccc3ccccc23)n1 (stereo unspecified) | -6.9% |
| CCOc1c(Br)cc(/C=C2\C(=O)N(CCC#N)N=C2C)cc1OC | -0.1% |
| COc1ccc(N(CC(=O)NC2CCCCC2)C(=O)CNC(=O)c2ccco2)c(OC)c1 | 9.4% |
| COc1cccc(C(=O)Nc2ccc(NC(=O)c3ccco3)cn2)c1 | 6.7% |
| Cc1cc(Nc2ccccc2)n(CCC#N)n1 | -4.9% |
| N/C(=N\OC(=O)c1cc(-c2ccccc2)nc2ccccc12)c1ccncc1 | -7.1% |
| CCCCCc1ccc(-c2ccc(C(=O)O)cc2)nc1 | -8.9% |
| COc1ccc(N(CC(=O)N/N=C/c2cccc3c2OCCO3)S(=O)(=O)c2ccc(NC(C)=O)cc2)cc1 | 7.5% |
| Cc1nn(Cc2ccccc2)c2c1C(c1ccccc1)C(C#N)=C(N)O2 (stereo unspecified) | -7.2% |
| CC1=NN(/C(=N\c2nnc(C)s2)Nc2ccccc2)[C@H](c2ccc(C)cc2)S1 | -6.4% |
| C/C(=N\NC(=O)c1ccc(C)cc1)C1C(=O)c2ccccc2C1=O | -6.7% |
| O=C(CCN1C(=O)c2ccccc2C1=O)Nc1cccc(F)c1 | 7.2% |
| O=C(Nc1ccc(Br)cc1)C1CCC(=O)N1Cc1ccccc1Cl (stereo unspecified) | -2.1% |
